About 79,000 compounds went through this panel and 15% of them were active in at least one assay; those are over-represented in the sample as a whole. Values without a mark were called inactive. Activity calls are given as the source filed them. Rule as the data show it: active = growth inhibition above about 70%; inactive = the rest.

A short description of this experiment: NCI Yeast Anticancer Drug Screen. Data for the rad50 strain (AID 155).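 Also: 0% = growth of vehicle-only cultures of the same strain.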 As to conditions: S. cerevisiae rad50 strain growth inhibition; at 50.0 µM; hits give high values. The gist of the method:
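Inhibition values express reduced yeast growth in compound-treated cultures relative to vehicle-treated controls.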
Take `C(=C(/C=C/C(=C/c1ccccc1)c1ccccc1)c1ccccc1)\c1ccccc1`: the growth inhibition is 33.5%. In the case of `CC1(S)CCC2CC1C2(C)C` (stereo not given) it was -15.7%. In the case of `N#CCCN(CCC#N)c1ccc(C(=O)NN)cc1` it was -18.1%; in that of `OCC1NC(CO)C(O)C1O` (stereo not given), 6.5%; in that of `COc1ccc(OC)c(NC(=O)Nc2nccs2)c1`, 1.9%. In the case of `N=c1c2ccccc2nc2oc3ccc(Cl)cc3n12` it was -15.4%; in that of `COc1ccc(N)c(OC)c1`, -30.6%.

With `O=C(CC(O)(C(F)(F)F)C(F)(F)F)c1ccc(Cl)c([N+](=O)[O-])c1`, the growth inhibition was 97.2% (active). As for `CCCc1cc(=O)oc2c3c(c4c(c12)OC(C)(C)C=C4)O[C@H](C)[C@@H](C)C3O` (stereo not given in full), the figure is -6.25%. In the case of `CSc1nc(N)c(NS(=O)(=O)c2ccc(NC(C)=O)cc2)c(=O)[nH]1` it was 5.85%; in that of `O=C(Nc1ccc([N+](=O)[O-])cc1Cl)c1ccc(C(=O)Nc2ccc([N+](=O)[O-])cc2Cl)cc1`, -6.4%. In the case of `O=c1oc2ccc(Cl)cc2n1CN1CCOCC1` it was 1.9%; in that of `C[N+](C)(CCCN1C(=O)c2cccc3c(Br)ccc(c23)C1=O)Cc1ccc(Cl)c(Cl)c1`, 97.8% (active); in that of `CCCN(CCC)C1=Nc2ccccc2-n2cnnc2C1`, -22.4%. Regarding `C1CCC(NCSC2=NCCS2)CC1`, the growth inhibition was 36.5%.

`N#CCN(CCc1ccccc1)CCc1ccccc1`: the growth inhibition is 8.35%. With `O=S1(=O)CC2C3CC(Oc4ccccc4)C(C3)C2C1` (stereo not given), the growth inhibition is -9.85%. As to `CC(CO)(CO)N1C(=O)c2cccc3cc([N+](=O)[O-])cc(c23)C1=O`, the growth inhibition was 31.4%. Turning to `Cc1cc2nc3c(=O)[nH]c(=O)nc-3n(CCN(CCO)CCO)c2cc1Cl`, the growth inhibition was 58.9%. As for `NC(=S)SC1=NNC2(C(=O)N1)c1ccccc1-c1ccccc12`, the figure is -11.6%. In the case of `CC(=O)OC[C@@]12CC[C@H]3C(C)(C)CCC[C@]3(C)[C@H]1C[C@@H](C1=CC(=O)O[C@H]1O)O2` it was 86.6% (active). As for `O=C(NC(C(=O)O)c1ccccc1)c1ccc([N+](=O)[O-])cc1` (stereo not given), the figure is 8.2%.

With `CSc1nsc(SC)c1C(N)=O`, the growth inhibition was -0.25%. In the case of `O=C(NC1C=Nc2ccc([N+](=O)[O-])cc2NC1=O)c1ccc(Cl)cc1` (stereo not given) it was 13.2%; in that of `COc1ccc2c(c1)CCCN2S(=O)(=O)c1ccccc1[N+](=O)[O-]`, -25.7%; in that of `COc1ccc(/C=C(\C(C)=O)C(=O)Nc2ccccc2)cc1`, 21.1%. As for `CC(=O)NC(Cc1ccccc1)c1ccccc1` (stereo not given), the figure is 17.1%; as for `N=c1ccc2nc(N)nn(O)c-2c1`, -1.2%. In the case of `C[n+]1ccccc1C(O)C(O)c1cccc[n+]1C` (stereo not given) it was 6.05%; in that of `Oc1ccccc1-n1nc2ccc3nonc3c2n1`, -16.8%; in that of `Cc1ccccc1C(=O)NNC(=O)c1ccc2ccccc2c1`, 7.3%. Regarding `O=C(O)c1oc2cccc3c2c1CCC3`, the growth inhibition is -3.6%.

With `CCOC(=O)NCC1(c2ccccc2)CCN(Cc2ccccc2)CC1`, the growth inhibition is -9.75%. As for `NC(=O)c1ccccc1NC(=O)CCCOc1ccccc1`, the figure is -11.5%; as for `CCOC(=O)C(C)C(=O)C(C)C` (stereo not given), -1.65%; as for `O=c1c2cnc3c4cccnc4ccc3c2[nH]n1-c1ccccc1`, -22.6%.

Regarding `Cc1ccc(Sc2cccc3c2C(=O)c2c(Sc4ccc(C)cc4)cccc2C3=O)cc1`, the growth inhibition is -18.9%. As for `CCOC(=O)CNCc1cccc(Cl)c1`, the figure is 5.15%. Turning to `CC1(C)CC(=O)C2=C(C1)NC(=S)C(C#N)C2c1ccccc1` (stereo not given), the growth inhibition was 10.2%. As for `O=COC1CCCCCC1`, the figure is -8.55%.

These data come from PubChem BioAssay (NCI).
